# PLK1 PBD inh: PLK1 (human) polo-box domain binding inhibition | P53350 | Plk1 PBD binding of FITC phosphopeptide, fluorescence polarization | Potency, µM, inactives show max response, negative = inhibition, most hits filed as inhibitors | 360,000 tested, 2.8% active; also: series mostly up to about 57 µM; % is scaled to controls: 0 for no effect and ±100 for the full control effect; nearly all actives have a fitted effect of over 65% in size
# JMJD2A Tudor inh: JMJD2A Tudor domain (human) inhibition; O75164; AlphaScreen JMJD2A-Tudor / H3K4me3 peptide binding; Potency, µM (highest dose often 114 µM), inactives show at the top dose activity change, negative = inhibition, usual class: inhibitors; 390,000 tested, 4.4% active; AID 504339; also: % is scaled to controls: 0 for no effect and ±100 for the full control effect; nearly all actives have a fitted effect of over 50% in size
# VDR inhibitor: inhibitors of human vitamin D receptor | P11473 | VDR-SRC2-3 peptide fluorescence polarization, 2 h | Potency, µM, for the others: max response, negative = inhibition, usual class: inhibitors | 400,000 tested, 0.93% active | AID 504847; also: % is scaled to controls: 0 for no effect and ±100 for the full control effect
#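 FP read-out; VDR + SRC2-3 coactivator peptide; 23 nl compound by pintool; 2 h RT incubation; reagents held at 4 deg C, protected from light.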
# G9a inh: blocks human histone lysine methyltransferase G9a; AID 504332; Q96KQ7; Potency, µM (top dose mostly 102 µM), without a hit: at the highest dose activity, negative = inhibition, usual class: inhibitors; G9a H3K9 monomethylation, AlphaScreen, 2 h; 350,000 tested, 8.8% active; also: % is scaled to controls: 0 for no effect and ±100 for the full control effect; nearly all actives have a fitted effect of over 75% in size
#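 Methyltransferase reactions run at room temperature for 2 h (20 nM enzyme, 500 nM biotin-H3K9 peptide, 20 uM SAM) after a 15 min compound preincubation; product detected by AlphaScreen beads and anti-H3K9me1 antibody.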
# BAZ2B block: blocks human BAZ2B | Q9UIF8 | AlphaScreen BAZ2B-H3K14Ac peptide displacement | Potency, µM (top dose mostly 114 µM), inactives show top-dose activity change, negative = inhibition, hits mostly inhibitors | 360,000 tested, 4.4% active; also: % is scaled to controls: 0 for no effect and ±100 for the full control effect; nearly all actives have a fitted effect of over 60% in size
# Target sequence (Q9UIF8 whole entry, looked up): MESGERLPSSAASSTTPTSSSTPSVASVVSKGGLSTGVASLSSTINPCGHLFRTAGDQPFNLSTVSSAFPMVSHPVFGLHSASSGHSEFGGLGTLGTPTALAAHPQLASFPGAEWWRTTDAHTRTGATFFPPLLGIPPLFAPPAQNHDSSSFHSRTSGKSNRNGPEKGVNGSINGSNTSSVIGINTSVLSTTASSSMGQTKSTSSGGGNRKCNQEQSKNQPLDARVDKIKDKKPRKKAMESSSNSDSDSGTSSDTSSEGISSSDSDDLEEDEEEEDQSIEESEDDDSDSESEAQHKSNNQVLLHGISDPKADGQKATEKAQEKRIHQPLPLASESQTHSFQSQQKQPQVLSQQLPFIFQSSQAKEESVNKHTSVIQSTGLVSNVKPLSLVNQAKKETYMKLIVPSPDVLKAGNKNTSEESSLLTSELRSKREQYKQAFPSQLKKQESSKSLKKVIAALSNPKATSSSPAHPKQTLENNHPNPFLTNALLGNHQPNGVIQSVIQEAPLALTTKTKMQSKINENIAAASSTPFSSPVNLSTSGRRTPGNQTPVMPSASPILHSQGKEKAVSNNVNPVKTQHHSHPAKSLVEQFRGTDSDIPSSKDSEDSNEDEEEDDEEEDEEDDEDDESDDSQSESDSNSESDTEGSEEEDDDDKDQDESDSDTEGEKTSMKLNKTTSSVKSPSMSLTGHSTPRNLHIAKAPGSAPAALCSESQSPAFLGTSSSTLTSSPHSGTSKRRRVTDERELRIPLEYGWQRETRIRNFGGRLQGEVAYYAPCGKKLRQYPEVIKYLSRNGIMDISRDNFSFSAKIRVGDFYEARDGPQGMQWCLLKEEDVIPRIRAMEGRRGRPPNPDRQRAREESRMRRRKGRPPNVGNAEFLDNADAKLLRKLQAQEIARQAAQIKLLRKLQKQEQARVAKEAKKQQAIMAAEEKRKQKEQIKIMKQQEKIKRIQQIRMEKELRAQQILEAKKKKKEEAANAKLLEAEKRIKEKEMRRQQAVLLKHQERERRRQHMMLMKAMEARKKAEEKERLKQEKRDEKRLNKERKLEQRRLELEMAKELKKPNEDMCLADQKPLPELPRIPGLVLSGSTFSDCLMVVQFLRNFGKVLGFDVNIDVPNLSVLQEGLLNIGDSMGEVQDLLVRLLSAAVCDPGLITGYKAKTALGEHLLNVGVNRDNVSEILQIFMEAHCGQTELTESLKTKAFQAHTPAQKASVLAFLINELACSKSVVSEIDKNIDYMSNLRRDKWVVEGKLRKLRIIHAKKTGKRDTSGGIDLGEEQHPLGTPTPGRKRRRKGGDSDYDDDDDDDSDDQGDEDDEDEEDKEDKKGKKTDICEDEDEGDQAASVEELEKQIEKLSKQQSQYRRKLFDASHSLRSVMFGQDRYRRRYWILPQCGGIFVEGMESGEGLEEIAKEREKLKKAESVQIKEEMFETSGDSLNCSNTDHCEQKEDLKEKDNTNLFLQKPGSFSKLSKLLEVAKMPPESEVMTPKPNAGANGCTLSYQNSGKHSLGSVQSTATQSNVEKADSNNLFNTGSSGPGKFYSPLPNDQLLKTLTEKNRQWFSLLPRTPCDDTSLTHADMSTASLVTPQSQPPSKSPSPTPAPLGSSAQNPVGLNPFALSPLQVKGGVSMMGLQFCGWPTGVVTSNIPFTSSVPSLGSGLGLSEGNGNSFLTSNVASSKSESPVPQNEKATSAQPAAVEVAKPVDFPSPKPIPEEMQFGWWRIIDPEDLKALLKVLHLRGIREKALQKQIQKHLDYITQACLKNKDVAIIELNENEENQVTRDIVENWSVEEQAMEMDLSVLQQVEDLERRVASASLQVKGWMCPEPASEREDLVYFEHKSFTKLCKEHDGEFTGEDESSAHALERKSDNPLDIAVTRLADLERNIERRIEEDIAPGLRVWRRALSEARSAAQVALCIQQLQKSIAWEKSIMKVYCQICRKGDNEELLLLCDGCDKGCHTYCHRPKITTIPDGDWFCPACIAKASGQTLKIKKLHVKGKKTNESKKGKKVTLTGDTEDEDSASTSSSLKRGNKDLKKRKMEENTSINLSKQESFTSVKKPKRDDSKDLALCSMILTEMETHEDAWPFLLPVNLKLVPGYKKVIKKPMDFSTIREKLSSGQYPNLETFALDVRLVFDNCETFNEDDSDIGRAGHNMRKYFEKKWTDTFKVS
#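 BAZ2B (50 nM) with biotin-H3(5-23)K14Ac peptide (50 nM) in PBS pH 7.4, 0.01% Tween-20, preformed 30 min, then compound 30 min at room temperature; top concentration 110uM. AlphaScreen streptavidin donor/nickel chelate acceptor beads (10 ug/mL final), 20 min dark, signal read.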
# HP1b chromo inh: HP1-beta chromodomain-methylated histone interaction inhibition | P83916 | AlphaScreen HP1-beta / biotin-H3K9me3 peptide binding | Potency, µM (top dose mostly 114 µM), for the others: at the highest dose activity change, negative = inhibition, most hits filed as inhibitors | 390,000 tested, 0.56% active | AID 540317; also: nearly all actives have a fitted effect of over 70% in size
#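 AlphaScreen: HP1-beta (50 nM) preformed 30 min with biotin-H3(1-18)K9me3 peptide (50 nM) in PBS pH 7.4, 0.01% Tween-20. Compound added for 30 min at RT, then streptavidin donor/nickel chelate acceptor beads (10 ug/mL) for 30 min.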
# * hit, by the source's call; ? = inconclusive; . = not tested or not shown; [ ] = another dose, or the depositor's remark. Shown are actives, neighbours in structure and some others; about 11% of the full set was active somewhere. Calls follow the shape of the dose curve; as a rule, active = well fitted curve in the direction sought with a large enough effect; inconclusive = small, poorly fitted or top-dose-only effect, or another doubt; inactive = no such curve, though single readings can be large; an effect the other way counts as inactive or inconclusive. Potency is read from the fitted curve at half-maximal effect.
SMILES,PLK1 PBD inh,JMJD2A Tudor inh,VDR inhibitor,G9a inh,BAZ2B block,HP1b chromo inh
CCn1c(=O)c2sccc2n2c(CCCC(=O)N3CCN(c4ccccc4OC)CC3)nnc12,.,-14%,-6%,-25%[59 µM],-27%,23%
CCOC(=O)c1sc(NC(=O)C2c3ccccc3Oc3ccccc32)c(C(=O)OCC)c1C,.,-17%,-7%,-26%[59 µM],-7%,25%
[O-][n+]1ccccc1SSc1cccc[n+]1[O-],.,.,5.6µM*,1.3µM*,.,.
CCCCC(=O)NC(=S)Nc1cc([N+](=O)[O-])ccc1OC,-5%,-6%,-22%,4%[12.7 µM],-15%,36%
CN(CCC#N)C(=S)NC(=O)c1ccc(S(=O)(=O)N2CCOCC2)cc1,?,-22%,-10%,11µM*,-20%,-10%
CCCC[C@H]1CCCO[C@@](C(=O)NCc2ccccn2)(C(F)(F)F)C1,.,1%,-12%,.,.,25%
O=[N+]([O-])c1ccc(N2CCCCC2)cc1,2%,-19%,-1%,11%,-26%,13%
O=C(c1ccccc1F)N1CCN(c2cnn(-c3cccc(Cl)c3)c(=O)c2Cl)CC1,27µM*,-10%[11.4 µM],-15%,0%,7%,-9%
Oc1ccccc1C1CCCCC1c1ccccc1 (stereo not drawn),2%,6%,-20%,86%,24%,72%
O=C(Cn1nnc2ccccc2c1=O)N[C@@H](Cc1c[nH]c2ccccc12)C(=O)O,-1%,-15%,1%,-13%[59 µM],-1%,15%
Cc1ccccc1OCC(=O)Nc1ccccc1-c1ccccc1NC(=O)COc1ccccc1C,-9%,-10%,-17%,50µM*,-8%,17%
CCN1CCN(C(=O)c2cc(-c3ccco3)nc3ccccc23)CC1,-21%,-35%,-11%,?,71µM*,-3%
CC1(C)Cc2nc3nc(SCC(=O)NCCc4ccccc4)n(-c4ccccc4)c(=O)c3cc2CO1,3%,-1%,-12%,19%[12.7 µM],3%[57.1 µM],21%
Cc1cccc(CNC(=O)C2CCN(c3nnc(-n4c(C)ccc4C)s3)CC2)c1,.,-29%,9%,3%[59 µM],-6%,-7%
Cc1noc(C)c1COc1ccc(C(=O)NNC(=O)c2ccccc2O)cc1,3%,-6%,-3%,22%,6%,54%
Cc1cccc(N2CCN(CCCNC(=O)Cn3ncc4c([nH]c5ccccc54)c3=O)CC2C)c1 (stereo not drawn),.,-23%,1%,-4%[59 µM],-15%,3%
COC(=O)c1c(NC(=O)CN2C(=O)NC3(CCC(C)CC3)C2=O)sc2c1CCC2 (stereo not drawn),-6%,-4%,-2%,-5%[12.7 µM],9%,34%
Cc1ccc(-n2c(=O)c3c(c4cc(C)ccc4n3C)n(CC(=O)NCCC3=CCCCC3)c2=O)cc1,.,-7%,-3%,-13%[59 µM],0%,19%
CCCCCC1(C)NC(=S)N(c2ccccc2)N1 (stereo not drawn),-10%,50µM*,?,?,?,-7%
O=C(/C=C/Nc1ccc(F)cc1)c1cccs1,-16%,0%,-8%,.,.,34%
Cc1cc2nc(/N=C(\N)NC(=O)N3c4ccccc4Sc4ccccc43)nc(C)c2cc1C,-5%,-35%,30%,50µM*,-35%,6%
O=C(O)c1ccccc1SC1CC(=O)N(c2ccc3c(c2)OCO3)C1=O (stereo not drawn),-19%,-29%,-21%,1.6µM*,-29%,6%
O=C(O)COc1ccccc1-c1nc(-c2ccccc2)c(-c2ccccc2)[nH]1,34µM*,-33%,-12%,79µM*,?,-5%
O=C1c2ccccc2C(=O)N1CN(C(=O)c1ccccc1)c1ccc(O)cc1,21µM*,-26%,10%,5%,12%,12%
O=C(NCc1ccccc1)C1CCC(=O)N(CCCN2CCCC2=O)C1 (stereo not drawn),-17%,0%,-2%,13%,-8%[57.1 µM],31%
SMILES,PLK1 PBD inh,JMJD2A Tudor inh,VDR inhibitor,G9a inh,BAZ2B block,HP1b chromo inh
CC1(C)Cc2ccccc2C(NNC(=O)c2ccccc2)=N1,-1%,6%,10%,-32%,9%,-1%
CC(NC(=O)CN1CCc2ccccc21)c1ccccc1 (stereo not drawn),-13%,-29%,-8%,25µM*,-25%,6%
Cn1ncc2c(c(SCc3ccc(Cl)cc3Cl)nn2C)c1=O,12µM*,-30%,?,8.9µM*,0%,?
Cc1ccc(N2CCN(C(=S)c3ccc(N(C)C)cc3)CC2)cc1,17µM*,32µM*,?,5µM*,13µM*,?
O=C(CC1N=C2c3ccccc3N=C(SCC(=O)Nc3ccccc3F)N2C1=O)NCc1cccs1 (stereo not drawn),.,-26%,1%,14µM*,?,-4%
Cc1cc(NC(=O)c2sccc2C)n(-c2cccc(Cl)c2)n1,-5%,-10%,-4%,0%,-6%,36%
CCCCOc1ccc(CNC(=O)c2ccc(NC(=O)N3CCSc4ncccc43)cc2)cc1,.,-7%,3%,0%[59 µM],-17%,6%
Cc1ccc(S(=O)(=O)N2[C@@H](c3ccc(C(C)(C)C)cc3)C(C(=O)O)=CC[C@H]2c2ccc(C(C)C)cc2)cc1,17µM*,79µM*,-7%,.,.,9%
Cc1ccnc(Cc2ccccc2)n1,-12%,-14%,-3%,17%,-12%,68%
O=C(Cn1c(=O)nc(-c2ccccc2)c2cc(Cl)ccc21)N1CCN(c2ccccc2F)CC1,.,-1%,6%,14%[59 µM],-2%,5%
Cc1nnc(SCC2=C(C(=O)O)N3C(=O)C(NC(=O)COc4ccccc4)C3SC2)s1 (stereo not drawn),19µM*,?,?,11%[0.501 µM],?,?
Cc1ccc(S(=O)(=O)/N=C2/C=C(Sc3ncn[nH]3)C(=O)c3ccccc32)cc1,0.75µM*,2.8µM*,10µM*,0.56µM*,45µM*,8.9µM*
Nc1ccc(S(=O)(=O)NC2=NCCCCC2)cc1,-8%,-8%,-4%,.,-2%,28%
CN(C)CCCN1c2ccccc2Sc2ccc(C(F)(F)F)cc21,0%,?,-21%,-8%[59 µM],32µM*,-15%
COC(=O)CN1CCN(C(c2ccccc2)c2ccccc2)CC1,-6%,-23%,23%,56µM*,8%,28%
O=C(O)CCc1ccc(-c2ccc(Cl)cc2)n1CC(=O)O,-22%,?,-1%,45µM*,-32%,25%
CCNc1nc(NCC)n2c(SCC(=O)Nc3ccc(NC(C)=O)cc3)nnc2n1,-5%,-25%,-4%,50µM*,50µM*,0%
CNc1ccc(Br)cc(C(=O)/C=C/c2ccc(OC)cc2)c1=O,?,-31%,?,10µM*,45µM*,-9%
COC(=O)CNC(=O)CCC(=O)N1CCN(C(c2ccccc2)c2ccccc2)CC1,-16%,-4%,1%,1%,-17%,50%
CC(=O)OCC1=C(C(=O)O)N2C(=O)C(NC(=O)c3ccc(COc4c(C)cccc4Cl)o3)C2SC1 (stereo not drawn),-15%,?,16µM*,45µM*,?,10%
Cc1ccc(Cl)c(OCC(=O)Nc2ccccc2C(=O)NC2CC2)c1,-2%,-10%,8%,.,-3%,58%
O=C(Nc1ncnc2sc3c(c12)CCCC3)c1ccncc1,-10%,3%,13%,45µM*,-20%,12%

# Assay outcomes as filed in PubChem.
